# Data: PubChem BioAssay AID493054 (Broad Institute, 2011)
# Potency and affinity values are given separately. Unmarked numbers belong to inactive results.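 The calls were made as follows: active = viability loss with fitted half-maximal dose at most ten times the highest valid dose tested; inconclusive = flat viability loss between 30 and 70%, or poor curve fit; inactive = the rest, including flat curves or rising signal.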
# Assay: cytotoxicity in BJeH fibroblasts, dose response, counter-screen for Ras selective lethality project, BJeH cells, dry powder (AID 493054)
# Conditions: Alamar Blue fluorescence, 48 h; series mostly up to 45 µM; activity change, negative = viability loss: at the top concentration
row,SMILES,"activity change, negative = viability loss [%]"
1,COc1ccc(N(C(=O)CO)C(C(=O)NCCc2ccccc2)c2cccs2)cc1Cl (centres undefined),4.07
2,CCC(=O)N(c1ccc(OC)c(Cl)c1)C(C(=O)NCCc1ccccc1)c1cccs1 (centres undefined),1.23
3,COCC(=O)N(c1ccc(OC)c(Cl)c1)C(C(=O)NCCc1ccccc1)c1cccs1 (centres undefined),-1.47
4,O=C(c1[nH]ncc1[N+](=O)[O-])N1CCN(C(c2ccccc2)c2ccccc2)CC1,8.38
